PI5P4Ka inh: qHTS for Inhibitors of phosphatidylinositol 5-phosphate 4-kinase (PI5P4K) | hit rate 1.2% among 330,000 | max response, % | PI5P4Kalpha enzyme, ADP-Glo luminescence, 60 min; stronger effect = lower value | Phosphatidylinositol 5-phosphate 4-kinase type-2 alpha (Homo sapiens), P48426; active means max response of -50% or lower; inconclusive means between -30% and -50%; inactive means -30% or higher; further: value at the top dose of about 77 µM; on the % scale 0 is the no-effect control and ±100 the full control effect
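Quantitative HTS of the MLSMR library against PI5P4Kalpha with substrate. ATP added last at 5 microM final; room temperature, 60 minutes. Remaining ATP depleted, ADP converted and read as luminescence.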
Pol kappa inh: qHTS for Inhibitors of Polymerase Kappa. hit rate 0.53% among 400,000. Potency, µM (titrated, usually from 107 µM), for inactives: top-dose activity, negative = inhibition, actives largely listed as inhibitors. DNA polymerase kappa (Homo sapiens), Q9UBT6. purified Pol kappa, fluorescent DNA synthesis assay, 10 min; further: potency means the concentration at half of the fitted maximal effect; on the % scale 0 is the no-effect control and ±100 the full control effect
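50 nM final substrate added after 15 min RT preincubation of 10 nM Pol kappa with compound; fluorescence read at 0 and 10 min.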
WRN helicase inh: qHTS for Inhibitors of WRN Helicase; hit rate 0.46% among 360,000; Potency, µM (highest dose often 114 µM), for inactives: top-dose activity change, negative = inhibition, most hits filed as inhibitors; Bifunctional 3'-5' exonuclease/ATP-dependent helicase WRN (Homo sapiens), Q14191; WRN helicase unwinding, fluorescent forked duplex, kinetic; further: potency means the concentration at half of the fitted maximal effect; on the % scale 0 is the no-effect control and ±100 the full control effect; nearly all actives have a fitted effect of over 55% in size
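Screening of the MLSMR collection measured strand separation of a quenched forked DNA duplex (100 nM) by 20 nM WRN with 2 mM ATP, all final. Compounds were preincubated with enzyme 15 min at room temperature.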
POLH inh: qHTS for Inhibitors of Polymerase Eta. recombinant Pol eta, fluorescent DNA replication assay. hit rate 1.2% among 390,000. Potency, µM (series often up to 114 µM), without a hit: at the highest dose activity change, negative = inhibition, hits mostly inhibitors; further: potency means the concentration at half of the fitted maximal effect; on the % scale 0 is the no-effect control and ±100 the full control effect
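Fluorescent replication assay: 50 nM final substrate added after a 15 min room-temperature compound preincubation with 10 nM enzyme. Signal taken at 0 min and again at 10 min.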
POLB inh: qHTS Assay for Inhibitors of DNA Polymerase Beta | Potency, µM (titrated, usually from 114 µM), for the others: top-dose activity change, negative = inhibition, actives largely listed as inhibitors | hit rate 1.3% among 340,000 | P06746 | Pol beta primer extension/strand displacement, fluorescence kinetic; further: potency means the concentration at half of the fitted maximal effect; on the % scale 0 is the no-effect control and ±100 the full control effect
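Curves were derived by four-parameter Hill fits of normalized qHTS data. The kinetic fluorescent primer-extension read was taken at 0 and 10 min after 50 nM substrate, following a 15 min room-temperature preincubation of 10 nM enzyme with compounds.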
POLI inh: qHTS for Inhibitors of Polymerase Iota | hit rate 1% among 390,000 | DNA polymerase iota (Homo sapiens), Q9UNA4 | Pol iota fluorescent replication assay, 10 min | Potency, µM (doses to about 115 µM), for inactives: top-dose activity, negative = inhibition, usual class: inhibitors; further: potency means the concentration at half of the fitted maximal effect
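Fluorescent replication assay read twice, at 0 min and 10 min after adding 50 nM (final) substrate. Enzyme (10 nM) and compounds were first incubated 15 min at room temperature; enzyme-free buffer wells were negative controls.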
An asterisk follows results filed as active; ? = inconclusive; . = no result shown; ! = a repeat was not active; [ ] = dose if it differs, or a comment. An excerpt weighted towards active compounds, which were near 2.8% of everything screened. Unless noted, the call rests on the fitted dose curve; in most records, active means well fitted curve in the direction sought with a large enough effect; inconclusive means small, poorly fitted or top-dose-only effect, or another doubt; inactive means no such curve, though single readings can be large; an effect the other way counts as inactive or inconclusive.

SMILES	PI5P4Ka inh	Pol kappa inh	WRN helicase inh	POLH inh	POLB inh	POLI inh
CCCOC(=O)c1cc(-c2ccc(/C=C3/C(=O)N(C)C(=O)C(C#N)=C3C)o2)ccc1Cl	-58*	-17%	-7%[11.6 µM]	25µM*	.	?
C[N+]1(CC(=O)NNc2c3ccccc3nc3ccccc23)CCOCC1	.	.	.	.	25µM*	.
O=C(O)c1ccc(OCc2ccc(C(=O)O)o2)cc1	-16	-7%	19%	32µM*	?	9%
CCn1cc(C(=O)NC(=S)Nc2ccccc2[N+](=O)[O-])cn1	-22	7%	-10%	-8%	?	15%
O=C1C(Cl)=C(N2CCN(c3ccccc3[N+](=O)[O-])CC2)C(=O)c2ccccc21	-1	-6%	-27%	?	28%	7.9µM*
CCC(=O)c1ccc(OCC(=O)O)c(OC)c1	0	4%	9%	-6%	1%	6%
CCOC(=O)c1ccc(NC(=O)C2CCCN(c3ccc(Sc4ccc(C)cc4)nn3)C2)cc1 (centres undefined)	.	-23%	.	-11%	5%	27%
O=[N+]([O-])c1cnc(Sc2ccncn2)c([N+](=O)[O-])c1	-74*	.	-27%	-15%	.	.
Cc1ccc(NC(=S)NNc2ccc(C(=O)O)cc2[N+](=O)[O-])cc1C	-7	-7%	-35%	-5%	.	?
CC(/C=C1\SC(=S)N(NC(=O)c2ccc(C)cc2)C1=O)=C\c1ccccc1	1	-22%	-15%	4%	2%	-2%
COc1ccccc1CNC(=O)Cn1nc(C)n2cccc2c1=O	.	-4%	.	2%	5%	1%
Cc1cccc(C)c1OCc1cc(=O)n2c(-c3ccccc3)csc2n1	.	-5%	.	-3%	-13%	18%
O=C(c1cc(O)c(O)c([N+](=O)[O-])c1)c1ccccc1F	-66*	?	?	?	17%[57.1 µM]	?
CS(=O)(=O)c1ccc(C(=O)OCC(=O)NC23CC4CC(CC(C4)C2)C3)cc1[N+](=O)[O-]	0	-6%	-31%[57.1 µM]	16µM*	1%	22µM*
CCOc1cc(C(c2c(C)[nH][nH]c2=O)c2c(C)[nH][nH]c2=O)cc(Cl)c1O	-15	-2%	-6%	10%	52%	25µM*
Cc1cc(C)cc(N2CCCn3c2nc2c3c(=O)n(CCN3CCOCC3)c(=O)n2C)c1	-4	-9%	-5%	-8%	-1%	7%
COc1ccc(-c2[nH]c(-c3ccc(C)cc3)nc2SCC(=O)NCc2ccco2)cc1OC	4	6%	-3%	-5%	79µM*	-11%
O=C(CSc1ccc(-c2nc3ccccc3[nH]2)cn1)N1CCN(C(=O)c2ccco2)CC1	.	50µM*	?	?	?	16µM*
CCN1CCN(Cc2ccc(NC(=O)c3cc(NC(=O)C(=O)c4c[nH]c5ccccc45)cc(OC)c3)cc2C(F)(F)F)CC1	-63*!	-3%	4%	-18%	5%	?
COc1ccc(S(=O)(=O)/N=C2/NC(=O)/C(=C\c3ccco3)S2)cc1	-18	?	-27%[57.1 µM]	18µM*	25µM*	?
S=c1[nH]nc(-c2cc(-c3ccccc3)n[nH]2)n1/N=C/c1cccs1	-19	-3%	-10%	-7%	?	28%
COc1ccc(C=C2C(=O)c3ccccc3C2=O)cc1O	-60*	-8%	-21%	-30%	-5%	18µM*
COc1cc(C=C2C(=O)OC(c3ccccc3)OC2=O)cc(Br)c1O (centres undefined)	-2	-10%	-6%	-15%	-1%	-6%
COc1ccc(OC)c(C2C(C(=O)Nc3ccccc3OC)=C(C)Nc3c(C(=O)Nc4ccc(F)cc4)cnn32)c1 (centres undefined)	.	3%	.	-20%	-1%	-13%

Assay outcomes: PubChem BioAssay, National Center for Advancing Translational Sciences (NCATS)
